Our source for the Potency and outcome values is PubChem BioAssay (Tox21).

Several values for one entry are separate records, joined by “and”; a condition that tells them apart may be missing. Equal values may be shown once. Records with an inconclusive call do not appear. Activity calls are given as the source filed them. Unless noted, calls follow the shape of the dose curve; as a rule, active = well fitted curve in the direction sought with a large enough effect in the repeat runs; inconclusive = weak or mixed curves; inactive = no such curve, though single readings can be large; an effect the other way counts as inactive or inconclusive.

Assay [1] in a line: qHTS assay to identify small molecule antagonists of the sonic hedgehog signaling (Shh) pathway (AID 1259369; calls by dose curve; also: nearly all actives have a fitted effect of over 45% in size). The settings on record: NIH/3T3 Gli1-Luc reporter, Shh antagonist, luminescence 24 h; series mostly up to 92.4 µM. A digest of the protocol:
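Gli1 transcriptional reporter (firefly Luc) in NIH/3T3 background, conditioned-medium activated. 24hr exposure, luminescence endpoint.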
For orientation: qHTS replaces the single test concentration by a dilution series.

Assay [2] is described as follows: qHTS assay to identify small molecule agonists of the androgen receptor (AR) signaling pathway in the presence of an antagonist - cell viability counter screen (AID 1259379).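 Also: MDA-kb2 human breast cancer cells carrying an MMTV luciferase reporter; nearly all actives have a fitted effect of over 25% in size.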 The settings on record: MDA-kb2 viability, CellTiter-Fluor, 16 h; series mostly up to 92.4 µM. Put shortly: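 Counter screen for cell viability run in parallel with the AR agonist-mode luciferase assay. MDA-kb2 cells were co-treated with nilutamide (3.0uM final) and compounds, then incubated 16 hr at 37C, and CellTiter-Fluor fluorescence was measured.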

Assay [3] is described as follows: qHTS assay to identify small molecule agonists of the estrogen receptor beta (ER-beta) signaling pathway - cell viability counter screen (AID 1259380). Also: nearly all actives have a fitted effect of over 30% in size. To be noted: ER-beta-bla HEK293T viability, CellTiter-Glo luminescence, 16 h; series mostly up to 92.4 µM. A digest of the protocol:
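In this qHTS counter screen, HEK293T cells carrying an ER-beta/UAS beta-lactamase reporter, grown in 2% charcoal-stripped FBS, received compound for 16 hr; ATP-based CellTiter-Glo luminescence was then read after 30 min at room temperature.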

Assay [4] can be described thus: qHTS assay to identify small molecule antagonists of the estrogen receptor beta (ER-beta) signaling pathway - cell viability counter screen (AID 1259382).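 Also: HEK293T cells carrying ER-beta-UAS-bla reporter stimulated with estradiol; nearly all actives have a fitted effect of over 55% in size.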 The settings on record: ER-beta-UAS-bla HEK293T viability, CellTiter-Glo luminescence, 16 h; series mostly up to 92.4 µM. Put shortly:
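HEK293T ER-beta-UAS-bla, 2% charcoal-stripped FBS; compounds + 1nM E2 16 hr 37C; CellTiter-Glo luminescence, 30 min RT.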

Assay [5] can be described thus: qHTS assay to identify small molecule agonists or antagonists of the thyroid stimulating hormone receptor (TSHR) signaling pathway - wild type cell line counter screen (AID 1259384; calls by dose curve). To be noted: HEK293 wild type, cAMP HTRF counter-screen; series mostly up to 92.4 µM. A digest of the protocol:
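Wild-type Hek293 cells, 800/well, 18 h at 37C, then compound with Ro20-1724 for 30 min RT. cAMP by HTRF (cAMP-d2/anti-cAMP cryptate), 1 h RT, fluorescence read. 15 concentrations, triplicates.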

The target in assay [6] is Thyrotropin receptor (Homo sapiens) (UniProt P16473). The assay can be described thus: qHTS assay to identify small molecule antagonists of the thyroid stimulating hormone receptor (TSHR) signaling pathway (AID 1259385; calls by dose curve; also: nearly all actives have a fitted effect of over 20% in size; also: potency is read from the fitted curve at half-maximal effect). To be noted: TSHR-HEK293 cAMP HTRF, TSH-stimulated antagonist mode; series mostly up to 92.4 µM. Put shortly: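 TSHR-HEK293 cells (800/well) plated 18 h, then compounds with Ro20-1724 and TSH at 1.5 ng/mL final, 30 min at room temperature. cAMP quantified by HTRF (cAMP-d2/anti-cAMP-cryptate, 1 h); 15 concentrations in triplicate.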
Thyrotropin receptor (Homo sapiens), sequence (P16473 whole entry, looked up): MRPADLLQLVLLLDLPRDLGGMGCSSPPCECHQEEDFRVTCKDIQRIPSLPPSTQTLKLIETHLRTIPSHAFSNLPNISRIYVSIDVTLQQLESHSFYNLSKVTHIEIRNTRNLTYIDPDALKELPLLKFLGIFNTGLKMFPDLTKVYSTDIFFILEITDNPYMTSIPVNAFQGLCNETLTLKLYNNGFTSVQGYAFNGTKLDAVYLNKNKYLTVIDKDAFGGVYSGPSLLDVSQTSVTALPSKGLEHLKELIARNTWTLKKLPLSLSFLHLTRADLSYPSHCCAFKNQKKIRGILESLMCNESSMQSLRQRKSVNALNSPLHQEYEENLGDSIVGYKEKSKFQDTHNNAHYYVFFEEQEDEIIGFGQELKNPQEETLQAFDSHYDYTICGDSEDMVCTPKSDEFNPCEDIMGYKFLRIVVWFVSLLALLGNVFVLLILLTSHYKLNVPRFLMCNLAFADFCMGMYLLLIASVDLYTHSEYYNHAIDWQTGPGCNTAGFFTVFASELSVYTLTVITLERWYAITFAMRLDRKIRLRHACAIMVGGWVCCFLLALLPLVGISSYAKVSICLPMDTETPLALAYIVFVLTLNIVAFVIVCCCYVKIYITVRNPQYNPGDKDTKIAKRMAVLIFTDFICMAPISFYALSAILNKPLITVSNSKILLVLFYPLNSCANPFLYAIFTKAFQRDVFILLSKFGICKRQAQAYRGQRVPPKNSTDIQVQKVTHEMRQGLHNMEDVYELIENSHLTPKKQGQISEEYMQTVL

Assay [7] can be described thus: qHTS assay to identify small molecule agonists of the estrogen receptor alpha (ER-alpha) signaling pathway in the presence of an antagonist - cell viability counter screen (AID 1259386). Also: nearly all actives have a fitted effect of over 30% in size. The settings on record: VM7Luc4E2 viability, CellTiter-Fluor fluorescence, 22 h; series mostly up to 92.4 µM. A digest of the protocol: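 Steps: 5-day stripped-FBS culture; seed and incubate 24hr; add ICI-182,780 (10.0nM final); pin 15-point compound titration; incubate 22hr at 37C; add CellTiter-Fluor at 21hr; read fluorescence.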

In assay [8] the target is Progesterone receptor (Homo sapiens) (UniProt P06401). As to the kind of experiment: qHTS assay to identify small molecule agonists of the progesterone receptor (PR) signaling pathway (AID 1346784; calls by dose curve; also: nearly all actives have a fitted effect of over 30% in size). To be noted: PR-UAS-bla HEK293T, beta-lactamase FRET ratio, 16 h; series mostly up to 92.4 µM. A digest of the protocol:
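Agonist mode, quantitative HTS format in a HEK 293T line expressing a UAS-controlled beta-lactamase reporter; 16 hr compound exposure at 37C in 2% charcoal-stripped FBS, then LiveBLAzer B/G FRET fluorescence.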

The target is the same in assay [9]. The assay can be described thus: qHTS assay to identify small molecule antagonists of the progesterone receptor (PR) signaling pathway (AID 1346795; active = well fitted inhibition curve with a large enough effect in the signal ratio in the repeat runs, not every such curve was filed as active; the % refers to the signal ratio; also: potency is read from the fitted curve at half-maximal effect). The settings on record: PR-UAS-bla HEK293T, beta-lactamase FRET ratio, 16 h; series mostly up to 92.4 µM. A digest of the protocol:
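HEK293T PR-UAS-bla reporter cells in charcoal-stripped serum (2%) received compound after a 6 hr settling period, followed by R5020 agonist at 1 nM final; 16 hr incubation preceded the FRET substrate step and fluorescence measurement.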

A short description of assay [10]: qHTS assay to identify small molecule antagonists of the progesterone receptor (PR) signaling pathway - cell viability counter screen (AID 1346798). Also: nearly all actives have a fitted effect of over 50% in size. The settings on record: PR-UAS-bla HEK293T viability, CellTiter-Glo luminescence, 16 h; series mostly up to 92.4 µM. A digest of the protocol: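 Same-well multiplex: after 16 hr at 37C with compound and R5020 stimulation, HEK293T cells carrying a UAS-bla reporter received LiveBLAzer substrate (2 hr RT), then CellTiter-Glo (30 min RT) for luminescent viability.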

Assay [11] can be described thus: qHTS assay to identify small molecule agonists of the progesterone receptor (PR) signaling pathway - cell viability counter screen (AID 1346799; calls by dose curve; also: nearly all actives have a fitted effect of over 45% in size). To be noted: PR-UAS-bla HEK293T viability, CellTiter-Glo luminescence, 16 h; series mostly up to 92.4 µM. A digest of the protocol: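 Counter screen for cytotoxicity: compound-treated PR-UAS-bla HEK293T cells (16 hr, 37C, 5% CO2) were assayed with CellTiter-Glo, luminescence measured after 30 min at room temperature.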

Assay [12] in a line: qHTS assay to identify small molecule antagonists of the TGF-beta/Smad signaling pathway - cell viability counter screen (AID 1346824). Also: nearly all actives have a fitted effect of over 50% in size. To be noted: SBE-bla HEK293T viability, CellTiter-Glo luminescence; series mostly up to 76.8 µM. Put shortly:
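SBE-bla HEK 293T cells, incubated overnight, then compound plus 0.25 ng/mL TGF-beta1 (stock added) for 5 hr at 37 C. Viability was read in the same wells by CellTiter-Glo luminescence after 30 min at room temperature.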

A short description of assay [13]: qHTS assay to identify small molecule agonists of the TGF-beta/Smad signaling pathway - cell viability counter screen (AID 1346829). Also: top concentration of the series differs between compounds; nearly all actives have a fitted effect of over 45% in size. The settings on record: SBE-bla HEK293T viability, CellTiter-Glo luminescence, 5 h; series mostly up to 76.8 µM. Put shortly:
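Luminescence from CellTiter-Glo, read after a 30 min room-temperature incubation, gives cell viability of SBE-bla HEK 293T cells treated 5 hr with compounds at 37 C.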

Assay [14] in a line: qHTS assay to identify small molecule agonists of the TGF-beta/Smad signaling pathway (AID 1346859; active = well fitted activation curve with a large enough effect in the signal ratio in the repeat runs, not every such curve was filed as active; the % refers to the signal ratio). The settings on record: SBE-bla HEK293T, TGF-beta/Smad beta-lactamase reporter, 5 h; series mostly up to 76.8 µM. Put shortly: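 Smad-responsive beta-lactamase reporter cells (HEK 293T) received compounds from DMSO stocks after overnight attachment, were incubated 5 hr, then treated 2 hr with FRET substrate before dual-emission fluorescence measurement (405 nm excitation).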

Assay [15] concerns the target Estrogen receptor (Homo sapiens) (UniProt P03372). As to the kind of experiment: qHTS assay to identify small molecule agonists of the estrogen receptor alpha (ER-alpha) signaling pathway in the presence of an antagonist (AID 1259383; calls by dose curve; also: top concentration of the series differs between compounds; nearly all actives have a fitted effect of over 15% in size). To be noted: VM7Luc4E2 cells, ERE-luciferase, +ICI-182,780, 22 h; series mostly up to 92.4 µM. A digest of the protocol:
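ER-alpha agonism measured under antagonist challenge: 10.0nM ICI-182,780 (final) plus compound, 15 concentrations, 22hr, VM7Luc4E2 ERE-luciferase cells. Read by luminescence.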

The target of assay [16] is Thyrotropin-releasing hormone receptor (Homo sapiens) (UniProt P34981). As to the kind of experiment: qHTS assay to identify small molecule antagonists of the thyrotropin-releasing hormone receptor (TRHR) signaling pathway (AID 1346877; active = well fitted inhibition curve with a large enough effect in the repeat runs, not every such curve was filed as active). To be noted: TRHR-HEK293, TRH-induced calcium fluorescence, antagonist mode; series mostly up to 51.3 µM. Put shortly:
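Human TRHR in HEK293 cells; inhibition of the intracellular calcium rise triggered by 1 nM TRH was followed by fluorescence over 3 min. Compounds were run at 15 concentrations, three replicates each.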

The target is the same in assay [17]. The assay can be described thus: qHTS assay to identify small molecule agonists of the thyrotropin-releasing hormone receptor (TRHR) signaling pathway (AID 1346891; calls by dose curve;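 also: HEK293 cells expressing TRHR with calcium dye readout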). To be noted: TRHR-HEK293 calcium fluorescence, agonist mode; series mostly up to 57.6 µM. A digest of the protocol: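 Agonist-mode calcium mobilisation screen: TRHR-transfected HEK293 cells cultured overnight (18 h), dye-loaded for 2 h at 37 °C, exposed to compounds, and monitored by fluorescence for 3 min.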

Progesterone receptor (Homo sapiens), sequence (P06401 whole entry, looked up): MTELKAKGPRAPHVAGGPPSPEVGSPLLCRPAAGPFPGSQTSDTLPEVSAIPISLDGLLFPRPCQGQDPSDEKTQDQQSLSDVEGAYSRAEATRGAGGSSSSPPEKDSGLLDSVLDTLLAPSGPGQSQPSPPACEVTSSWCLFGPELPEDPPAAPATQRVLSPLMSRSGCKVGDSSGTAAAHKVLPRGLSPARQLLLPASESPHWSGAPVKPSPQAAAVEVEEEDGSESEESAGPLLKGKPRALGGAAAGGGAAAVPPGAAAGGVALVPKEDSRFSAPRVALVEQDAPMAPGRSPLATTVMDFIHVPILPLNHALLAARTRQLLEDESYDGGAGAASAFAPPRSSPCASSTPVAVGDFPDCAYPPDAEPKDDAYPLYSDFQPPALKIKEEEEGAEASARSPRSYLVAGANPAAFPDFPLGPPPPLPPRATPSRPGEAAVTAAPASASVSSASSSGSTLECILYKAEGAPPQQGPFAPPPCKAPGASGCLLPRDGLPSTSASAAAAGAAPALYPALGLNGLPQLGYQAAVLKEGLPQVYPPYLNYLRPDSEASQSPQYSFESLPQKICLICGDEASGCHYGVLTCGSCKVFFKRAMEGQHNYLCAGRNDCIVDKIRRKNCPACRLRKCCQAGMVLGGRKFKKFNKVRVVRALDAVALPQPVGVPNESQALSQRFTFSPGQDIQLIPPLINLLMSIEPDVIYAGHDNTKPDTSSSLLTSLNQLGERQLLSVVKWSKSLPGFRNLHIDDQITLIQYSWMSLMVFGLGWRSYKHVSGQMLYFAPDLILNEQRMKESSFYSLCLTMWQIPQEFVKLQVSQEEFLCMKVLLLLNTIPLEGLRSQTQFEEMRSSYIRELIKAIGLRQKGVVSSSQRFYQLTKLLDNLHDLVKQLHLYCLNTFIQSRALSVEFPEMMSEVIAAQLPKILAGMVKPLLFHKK
Thyrotropin-releasing hormone receptor (Homo sapiens), sequence (P34981 whole entry, looked up): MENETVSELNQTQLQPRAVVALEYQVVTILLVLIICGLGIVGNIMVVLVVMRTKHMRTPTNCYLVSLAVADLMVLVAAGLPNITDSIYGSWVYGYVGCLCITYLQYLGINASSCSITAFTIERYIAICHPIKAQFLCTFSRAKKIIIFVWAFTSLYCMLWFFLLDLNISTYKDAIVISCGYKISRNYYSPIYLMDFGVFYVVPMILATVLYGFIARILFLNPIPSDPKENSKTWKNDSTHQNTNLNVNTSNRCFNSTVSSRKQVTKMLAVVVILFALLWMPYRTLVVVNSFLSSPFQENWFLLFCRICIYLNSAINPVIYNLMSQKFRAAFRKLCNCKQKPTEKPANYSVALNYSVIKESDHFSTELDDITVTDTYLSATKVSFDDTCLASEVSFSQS
Estrogen receptor (Homo sapiens), sequence (P03372 whole entry, looked up): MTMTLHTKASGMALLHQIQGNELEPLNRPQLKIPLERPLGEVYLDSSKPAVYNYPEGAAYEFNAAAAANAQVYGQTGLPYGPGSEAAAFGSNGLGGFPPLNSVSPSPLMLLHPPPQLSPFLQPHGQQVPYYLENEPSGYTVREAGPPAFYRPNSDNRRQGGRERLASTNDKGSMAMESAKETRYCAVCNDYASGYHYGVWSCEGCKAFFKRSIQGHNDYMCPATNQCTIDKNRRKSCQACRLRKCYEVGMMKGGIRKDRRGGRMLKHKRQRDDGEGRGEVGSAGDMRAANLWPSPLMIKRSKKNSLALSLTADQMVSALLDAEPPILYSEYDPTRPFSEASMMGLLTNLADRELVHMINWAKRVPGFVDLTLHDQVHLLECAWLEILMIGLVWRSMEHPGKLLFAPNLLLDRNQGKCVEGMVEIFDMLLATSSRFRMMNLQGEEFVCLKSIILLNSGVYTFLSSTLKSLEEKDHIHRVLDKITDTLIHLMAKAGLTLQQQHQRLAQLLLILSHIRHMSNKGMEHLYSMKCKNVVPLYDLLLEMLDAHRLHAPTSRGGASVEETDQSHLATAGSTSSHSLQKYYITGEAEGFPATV

Regarding `CC1CC(=O)O1` (stereo unspecified), the Potency entry in assay [1], in assay [2], in assay [3], in assay [4], in assay [5] and in assay [6] was “inactive” throughout. For the same compound, the Potency result in assay [7], in assay [8], in [9], in [10], in assay [11] and in assay [12] was “inactive” throughout. The Potency entry in assay [13] and in assay [14] was “inactive” each time.

Turning to `C[N+](C)(C)C`, the Potency entry in assay [1], in assay [2], in assay [3], in [4], in assay [15] and in [5] was “inactive” throughout. In addition, the Potency result in assay [6], in [7], in assay [8], in [9], in [10] and in assay [11] was “inactive” throughout. The Potency entry in assay [13] and in assay [16] was “inactive” throughout.

As to `CC(C)(C#N)N=NC(C)(C)C#N`, the Potency result in assay [1], in assay [2], in [3], in [4], in [15] and in assay [5] was “inactive” each time. Also, the Potency result in [6], in [7], in [8], in [9], in assay [10] and in assay [11] was “inactive” in each case. Further, the Potency result in assay [12], in assay [13] and in assay [16] was “inactive” each time.

Consider `CCCCC(C#N)(Cn1cncn1)c1ccc(Cl)cc1` (stereo unspecified), for which the Potency entry in [1], in assay [2], in assay [4], in assay [15], in [5] and in assay [7] was “inactive” throughout. Moreover, the Potency result in assay [8], in [10], in assay [11], in assay [13], in assay [14] and in [16] was “inactive” throughout. The Potency in assay [6] was 60.9 µM (active) and 54.5 µM (active); in [9], 30.5 µM (active). Besides, in assay [17], the result was inactive.

For `C[N+](C)(C)CC(=O)[O-]`, the Potency entry in assay [1], in assay [2], in assay [3], in assay [4], in [15] and in assay [7] was “inactive” each time. Also, the Potency entry in [8], in assay [9], in assay [10], in assay [11], in [12] and in [13] was “inactive” throughout. In assay [14], the Potency result is “inactive”.

In the case of `ClC(Cl)=C(Cl)C(Cl)=C(Cl)Cl`, the Potency result in assay [1], in assay [2], in [3], in assay [4], in assay [15] and in [5] was “inactive” in each case. Also, the Potency result in [6], in assay [7], in assay [8], in assay [9], in assay [10] and in [11] was “inactive” each time. The Potency entry in assay [13], in [14] and in [16] was “inactive” throughout.
